# TWEAK-Fn14 inh = inhibitors of TWEAK-Fn14 signaling, primary screen, luciferase reporter cells, uHTS; AID 1159606, 2016; inhibition, % at 10 µM; TWEAK-stimulated Fn14 reporter cells, luciferase luminescence, 8 h; 360,000 compounds, 2% hits; in the data active = inhibition above about 50%
# TROY signal inh = inhibitors of TROY-driven NF-kB signaling, primary screen, Q293 LMP1-TROYcd cells, NF-kB luciferase, uHTS; inhibition, % at 10 µM; 360,000 compounds, 0.98% hits; Q293 LMP1-TROYcd NF-kB luciferase reporter, 4 h;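 active = compounds whose plate-normalised and pattern-corrected inhibition of the luciferase reporter signal at the single screening dose is 50% or more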
# LMP1 NFkB inh = EBV LMP1-driven NF-kappaB luciferase reporter inhibitors, primary screen, cell-based, luminescence, single point. 350,000 compounds, 0.69% hits. inhibition, % at 12.5 µM. LMP1-induced NF-kappaB luciferase reporter cells; in the data active = inhibition above about 41%; inconclusive = no clear call, values can overlap the other calls
# MITF TRPM1 inh = inhibitors of MITF-dependent TRPM1 promoter reporter, primary screen, cell-based, SK-MEL-5, single point, luciferase; SK-MEL-5 TRPM1 promoter luciferase, 24 h; inhibition, % at 12.5 µM; 330,000 compounds, 0.83% hits;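 active = mean inhibition across replicates of 60% or more, whatever share of single replicates reaches that level; inconclusive = some that reach 60%, reason not given; inactive = mean inhibition across replicates below 60%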
# Peg3 promoter = Peg3 promoter-driven luciferase inhibitors, primary screen, cell-based, HeLa, luciferase luminescence; HeLa PEG-Prom luciferase reporter, overnight; inhibition, % at 20 µM; 360,000 compounds, 1.7% hits; AID 588405, 2011;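 active = inhibition of at least 50% at 20 µM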
# Shn3 inh set2 = reduction of Shn3 3'UTR firefly luciferase signal, primary screen, Schnurri-3 inhibitor project, cell-based, Clone20 osteoblasts, set 2 | Clone20 osteoblast Shn3 3'UTR firefly luciferase, 24 h | inhibition, % at 12.5 µM | 360,000 compounds, 0.52% hits;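 active = mean inhibition of at least 75% with every replicate also reaching 75%; inconclusive = mean inhibition at least 75% but some replicate below; inactive = mean inhibition below 75%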
# Hits are given with their value; . = inactive; ? = inconclusive; / = no result shown. Rows were chosen to be rich in hits. Some 4.1% of all compounds tested hit in one or more screens of this group.
SMILES,TWEAK-Fn14 inh,TROY signal inh,LMP1 NFkB inh,MITF TRPM1 inh,Peg3 promoter,Shn3 inh set2
Oc1c(CN2CCN(c3ccccc3)CC2)cc(Br)c2cccnc12,.,.,59.1,87.5,.,91.6
Cc1nc(S/C(=C\c2ccc(-c3ccc(C(=O)O)c(Cl)c3)o2)C(=O)O)n[nH]1,.,.,.,.,.,.
O=C(CCS(=O)(=O)c1ccccc1)Nc1cccc(-c2nc3ccccc3s2)c1,87,57,.,.,.,.
O=C(NC(=S)Nc1ccc2c(c1)OCCO2)c1ccccc1F,.,.,.,.,.,.
CN1CCN(C(=O)c2cc([N+](=O)[O-])cc([N+](=O)[O-])c2)CC1,79.6,.,.,/,.,.
Cc1cccc2nc(CSc3nnnn3-c3ccccc3)cn12,.,.,.,.,.,.
COc1ccc(/C=C2\SC(=S)N(CCCC(=O)N3CCOCC3)C2=O)cc1,95,.,.,.,.,.
Cc1nc(/C=C\C(=O)O)c2cc(C)oc2n1,.,.,.,.,.,.
COc1cccc(C(NC(C)=O)c2ccc3cccnc3c2O)c1 (configuration not stated),.,.,50,84,.,.
CCOC(=O)c1nn(-c2ccccc2)cc1O,.,.,.,.,.,.
Cc1ccc(-n2nnnc2-c2cnc(N3CCCC3)nc2C(F)(F)F)cc1,.,.,.,.,.,.
Cn1c(=NC(=O)CS(=O)(=O)c2ccccc2)sc2ccccc21,.,.,.,.,.,.
O=C(Nc1ccccc1)Nc1cccc(C(F)(F)F)c1,.,.,.,.,.,.
S=C(NCCCc1cnc[nH]1)NCCCN(Cc1ccccc1)c1ccc(Br)cn1,.,.,/,/,.,.
COc1ccc(Cn2nnc3c(C)n[nH]c(=O)c32)cc1,.,.,.,.,.,.
O=C(O)CSCC(=O)Nc1ccccc1SCCS(=O)(=O)c1ccc(Cl)cc1,.,.,.,.,.,.
Cc1ccnc(NC(=O)c2cccc(NC(=O)c3ccc(Cl)c(Cl)c3)c2)c1,.,.,86,.,.,.
O=C1c2cccc3cccc(c23)C(=O)N1c1nccs1,.,.,.,.,.,.
CCCCNc1c(-c2cccc(-c3ccc(OC)cc3)c2)nc2ccc(C)cn12,.,.,.,.,69,.
CN(CC1COc2ccccc2O1)C(=O)CSc1nncs1 (configuration not stated),.,.,.,.,.,.
O=C(COc1ccc(F)cc1F)Nc1cccnc1,.,.,.,.,.,.
O=C(NCc1ccccc1F)Nc1nnc([C@H]2C[C@H](O)[C@@H](CO)O2)s1,.,.,/,/,.,.
CCCCCn1ccc(=N)cc1,.,.,.,.,.,.
CCOC(=O)/C(=N/Nc1ccc(OC)cc1)Sc1nnc(CCc2ccccc2)n1-c1ccccc1,51,68,.,.,.,.
Cc1nc(NC(=O)c2ccco2)sc1C(=O)O,59,.,.,.,.,.
SMILES,TWEAK-Fn14 inh,TROY signal inh,LMP1 NFkB inh,MITF TRPM1 inh,Peg3 promoter,Shn3 inh set2
COc1ccc(-c2nn(-c3ccccc3)cc2/C=C2/SC(=S)N(CCC(=O)O)C2=O)c(C)c1,.,61,.,.,.,.
N=c1c2c(-c3ccccc3)c(-c3ccccc3)n(Cc3ccco3)c2ncn1Cc1ccco1,.,/,.,66,105,.
Cc1cc(NCCCn2ccnc2)n2nc(C)c(-c3ccccc3)c2n1,.,.,.,.,.,.
Cc1nc(NC(=O)c2ccccc2)sc1-c1csc(NCc2ccccc2)n1,.,.,.,.,.,.
Cc1ccc(C)c(N2N=C(C(=O)Nc3ccccc3N3CCOCC3)CCC2=O)c1,.,.,.,.,67,.
Cc1ccc(S(=O)(=O)c2c(N)n(CCCN(C)C)c3nc4ccccc4nc23)cc1,.,.,.,.,.,.
COc1ccc(-c2nc(CS(=O)CC(=O)NCc3ccc(Cl)cc3)c(C)o2)cc1 (configuration not stated),.,.,44,.,.,.
O=C(OCC(=O)C12CC3CC(CC(C3)C1)C2)c1cccnc1Cl,.,.,.,.,.,.
N#Cc1ccccc1OCCN1C(=O)c2ccccc2C1=O,.,.,.,.,.,.
Cc1cccc(NC(=S)Nc2cccc(C)n2)n1,.,.,.,.,.,.
Cc1ccc2c(=O)n3c(nc2c1)C(Cc1ccc(O)cc1)NC(=O)c1cc2ccccc2cc1-3 (configuration not stated),.,.,.,/,62,.
CCCCn1c(NS(=O)(=O)c2ccc(C)cc2)c(S(=O)(=O)c2ccccc2)c2nc3ccccc3nc21,.,63.9,.,.,.,.
O=C(/C=C/c1cccc([N+](=O)[O-])c1)NC(=S)Nc1ccc(CN2CCOCC2)cc1,63,.,.,.,.,.
COc1ccc(/C=C2\SC(=S)N(CCCC(=O)N3CCOCC3)C2=O)cc1OC,.,.,.,.,.,.
COc1ccc(NS(=O)(=O)c2ccc3oc(SCc4ccc(F)cc4)nc3c2)cc1,.,51,.,.,.,.
CCOC(=O)c1ccc(-n2cccc2/C=C2\NC(=O)NC2=O)cc1,.,.,.,.,.,.
CC(C)c1ccc(N2C(=O)CC(Sc3ncccn3)C2=O)cc1 (configuration not stated),.,.,.,.,.,.
COc1ccc(NC(=O)/C(Cl)=C(/Cl)S(=O)Cc2ccc(Cl)cc2)cn1 (configuration not stated),101,90,78,94,104,96
Cc1c(C)c(C)c(/C=[N+](/C)[O-])c(C)c1C,.,.,.,.,.,.
CCN1CCN(CCC(=O)Nc2cc(OC)cc(OC)c2)CC1,.,.,.,.,.,.
N/C(=N\OC(=O)/C=C/c1ccccc1)c1ccccn1,56.0,.,.,.,.,.
O=C(N/N=C/c1ccccn1)c1cc(-c2ccc(Cl)cc2)nc2ccccc12,.,.,.,81,.,.
Cc1cc(NS(=O)(=O)c2ccc(NC(=O)CCSc3ccc(F)cc3)cc2)nc(C)n1,.,.,.,.,.,.

# From PubChem
